PubChem BioAssay (NCATS)
Inconclusive results are not listed. Calls of active or inactive are those of the source. Unless noted, calls follow the shape of the full dose curve.

Legend:
[1] = target: Estrogen receptor (Homo sapiens) (UniProt P03372); assay: qHTS assay for small molecule agonists of estrogen receptor alpha signaling (AID 588514);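 also: 0% = vehicle only and 100% = reference agonist; nearly all actives have a fitted effect of over 70% in size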
Method in brief: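 Reporter-gene assay. […] controls beta-lactamase in HEK 293 GripTite cells; after 18 hrs with compound, CCF4 substrate is added for 2 hrs and fluorescence is read.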

[2] = target: Glucocorticoid receptor (Homo sapiens) (UniProt P04150); assay: qHTS assay for small molecule agonists of glucocorticoid receptor signaling (AID 588532; active = well fitted curve in the direction sought with a large enough effect in the signal ratio, with a control signal flat; the % refers to the signal ratio;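 also: 100% = dexamethasone at 0.1 µM and 0% = DMSO only wells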); conditions: HeLa MMTV-bla, beta-lactamase ratio, agonist, 18 h; activation: stronger effect = higher value, percent of dexamethasone control, DMSO zero
Method in brief: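 Agonist-mode qHTS: GRE-driven beta-lactamase in HeLa cells exposed 18 h to titrated compounds (up to 92 uM), then CCF4 ratio read after 2 h at RT; Hill-fitted EC50, efficacy relative to 0.1 uM dexamethasone.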

[3] = target: Peroxisome proliferator-activated receptor delta (Homo sapiens) (UniProt Q03181); assay: qHTS assay for small molecule agonists of peroxisome proliferator-activated receptor delta signaling (AID 588534);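 also: 0% = DMSO basal wells and 100% = positive control agonist at 10 µM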
Method in brief: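 Reporter cells were plated and held 5 hrs at 37 C before compounds were added. After 18 hrs at 37 C, CCF4 dye was loaded for 2 hrs at RT and fluorescence measured.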

[4] = target: Vitamin D3 receptor (Homo sapiens) (UniProt P11473); assay: qHTS assay for small molecule agonists of vitamin D receptor signaling (AID 588543);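 also: 0% = DMSO basal and 100% = reference agonist control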
Method in brief: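 qHTS in agonist mode: compound titrations stimulate a VDR-driven β-lactamase reporter in HEK293T cells over 16 h at 37 °C. Response normalized to 50 nM 1α,25-dihydroxyvitamin D3 = 100%, DMSO = 0%; Hill fitting gives EC50 and maximal response.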

[5] = target: Thyroid hormone receptor beta (Homo sapiens) (UniProt P10828); assay: qHTS assay for small molecule agonists of thyroid hormone receptor beta signaling (AID 588545)
Method in brief: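 HEK 293 TR-UAS-bla; agonist mode; 18 hrs, 37 C; CCF4, ex 405/em 460 and 530 nm; norm. T3 10 nM = 100%, DMSO = 0%; Hill fit → EC50, efficacy.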

[6] = target: Thyroid hormone receptor beta (Homo sapiens) (UniProt P10828); assay: qHTS assay for small molecule antagonists of thyroid hormone receptor beta signaling (AID 588547; active = well fitted inhibition curve with a large enough effect in the signal ratio, with a control signal flat, not every such curve was filed as active; the % refers to the signal ratio;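 also: cells stimulated with 0.4 nM T3 agonist during compound exposure; series mostly up to about 77 µM; % is scaled to controls: 0 for no effect and ±100 for the full control effect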); conditions: TR-UAS-bla HEK293, beta-lactamase ratio, antagonist mode, 18 h
Method in brief: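 Inhibition of T3-driven (0.4nM final) beta-lactamase reporter activity was measured over 0.59 nM to 92 uM compound after 18 h at 37 C. The cells were GripTite HEK293 TR-UAS-bla in charcoal/dextran-stripped serum, with CCF4 ratio read-out and IC50 from Hill fits.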

[7] = qHTS assay for small molecule activators of the p53 signaling pathway (AID 651743; active = well fitted activation curve with a large enough effect in the signal ratio, not every such curve was filed as active; the % refers to the signal ratio; also: series mostly up to about 92 µM; % of control where 0% means no effect); conditions: HCT-116 p53RE-bla, beta-lactamase FRET ratio, 16 h; activation: stronger effect = higher value
Method in brief: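 Screen for p53 pathway agonists uses stably transfected p53RE-bla HCT-116 cells, 4,000 per well, treated 16 h at 37 C with compounds in DMSO.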

[8] = qHTS assay for environmental chemicals that activate the Aryl hydrocarbon Receptor (AhR) signaling pathway (AID 651777; active = well fitted curve in the direction sought with a large enough effect; an effect the other way counts as inactive or inconclusive; also: % of control where 0% means no effect; nearly all actives have a fitted effect of over 15% in size); conditions: 1A2-DRE human hepatoma cells, luciferase, 24 h; activation: stronger effect = higher value
Method in brief: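 Stable CYP1A2 promoter/DRE-luciferase human hepatoma line treated 24 hr; One-Glo luminescence, 30 min RT.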

[9] = target: Peroxisome proliferator-activated receptor alpha (Homo sapiens) (UniProt Q07869); assay: qHTS assay for small molecule agonists of the peroxisome proliferator-activated receptor alpha (PPARalpha) signaling pathway (AID 651778; active = well fitted curve in the direction sought with a large enough effect; an effect the other way counts as inactive or inconclusive; also: % of control where 0% means no effect); conditions: PathHunter PPARalpha complementation, chemiluminescence, 6 h; max response: stronger effect = higher value
Method in brief: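 Chemiluminescence from complemented enzyme reported PPARalpha activation in cells after 6 hr of compound treatment at 37 C. The detection reagent was incubated for 60 min at room temperature, and compounds were scored as agonists.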

[10] = qHTS assay for small molecule agonists of the antioxidant response element (ARE) signaling pathway measured by Nrf2-dependant transcriptional activity - cell viability counter screen (AID 720653; active = well fitted curve in the direction sought with a large enough effect in the repeat runs; an effect the other way counts as inactive or inconclusive; also: % is scaled to controls: 0 for no effect and ±100 for the full control effect); conditions: ARE-bla HepG2 viability, CellTiter-Glo ATP luminescence, 16 h; max response: stronger effect = lower value
Method in brief: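 Cytotoxicity counter screen: intracellular ATP quantified by CellTiter-Glo luminescence in the same ARE-bla HepG2 plates, after 16 h compound exposure and a 2 h beta-lactamase substrate step.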

[11] = qHTS assay for cell viability of HEK293 cells (AID 743288; active = well fitted curve in the direction sought with a large enough effect; an effect the other way counts as inactive or inconclusive; also: % is scaled to controls: 0 for no effect and ±100 for the full control effect; nearly all actives have a fitted effect of over 50% in size); conditions: ATP luminescence (CellTiter-Glo), 18 h; max response: stronger effect = lower value
Method in brief: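 The Tox21 protocol used parental HEK293 cells treated for 18 h at 37 C with compounds delivered by pintool; ATP-coupled luminescence after 30 min at room temperature gave viability.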

[12] = qHTS assay for cell viability of the p53RE-bla HCT-116 cell line (AID 743292; active = well fitted curve in the direction sought with a large enough effect; an effect the other way counts as inactive or inconclusive; also: % is scaled to controls: 0 for no effect and ±100 for the full control effect; nearly all actives have a fitted effect of over 55% in size)
Method in brief: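 Readout: CellTiter-Glo luminescence after 30 min RT. Treatment: compounds in DMSO, 16 h, 37 C. Cells: CellSensor p53RE-bla HCT-116, 4,000/well, preincubated 5 h.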

[13] = target: Nuclear receptor subfamily 1 group I member 2 (Rattus norvegicus) (UniProt Q9R1A7); assay: qHTS assay for small molecule activators of the rat pregnane X receptor (rPXR) signaling pathway (AID 651751; call rule not given here; also: 0% is about no effect); conditions: rPXR reporter cells, luciferase (One-Glo), 24 h
[14] = target: Glucocorticoid receptor (Homo sapiens) (UniProt P04150); assay: qHTS assay for small molecule antagonists of glucocorticoid receptor signaling (AID 588533; active = well fitted inhibition curve with a large enough effect in the signal ratio, with a control signal flat, not every such curve was filed as active; the % refers to the signal ratio;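 also: cells stimulated with 2 nM dexamethasone as agonist; % is scaled to controls: 0 for no effect and ±100 for the full control effect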)
Method in brief: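 Antagonist-mode qHTS: compound titrations added to GRE-bla HeLa cells, then dexamethasone 2 nM final; 18 h, 37 C. CCF4 FRET fluorescence normalized to dexamethasone and DMSO; IC50 from Hill fit.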

[15] = target: Peroxisome proliferator-activated receptor gamma (Homo sapiens) (UniProt P37231); assay: qHTS assay for small molecule agonists of peroxisome proliferator-activated receptor gamma signaling (AID 588536; active = well fitted curve in the direction sought with a large enough effect in the signal ratio, with a control signal flat, not every such curve was filed as active; the % refers to the signal ratio;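 also: 0% = DMSO basal wells and 100% = rosiglitazone at 2 µM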)
Method in brief: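 PPAR-gamma-UAS-bla HEK293 cells in medium with 1% charcoal/dextran-treated FBS were exposed to compounds for 16 h at 37 C. Beta-lactamase activity was read with CCF4 substrate (405 nm excitation, 460/530 nm emission).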

[16] = qHTS assay for small molecule agonists of retinoid X receptor alpha signaling (AID 588544); conditions: HEK293T RXRa-UAS-bla, beta-lactamase reporter, 18 h; 530 nm emission;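 as to activation: 0% = DMSO basal wells and 100% = reference agonist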
[17] = target: Retinoic acid receptor RXR-alpha (Homo sapiens) (UniProt P19793); assay: as above
[18] = qHTS assay for small molecule antagonists of retinoid X receptor alpha signaling (AID 588546; active = well fitted inhibition curve with a large enough effect in the signal ratio, with a control signal flat, not every such curve was filed as active; the % refers to the signal ratio;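 also: cells stimulated with 9-cis-retinoic acid as agonist; % is scaled to controls: 0 for no effect and ±100 for the full control effect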); conditions: HEK293T RXRa-UAS-bla, beta-lactamase ratio, antagonist mode; measured here: W530 green channel, cytotoxicity proxy
Method in brief: (§1)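 Beta-lactamase reporter inhibition, read as CCF4 fluorescence ratio (ex 405, em 460/530 nm) after 2 h at RT. HEK293T UAS-bla cells, 2500/well, were stimulated with 9-cis-RA at 500 or 100 nM final alongside test compound for 18 h at 37 C.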

[19] = target: Retinoic acid receptor RXR-alpha (Homo sapiens) (UniProt P19793); assay: as above; conditions: HEK293T RXRa-UAS-bla, beta-lactamase ratio, antagonist mode
Method in brief: as §1

[20] = qHTS assay for small molecule agonists of the antioxidant response element (ARE) signaling pathway measured by Nrf2-dependant transcriptional activity (AID 720636; active = well fitted curve in the direction sought with a large enough effect in the repeat runs; an effect the other way counts as inactive or inconclusive;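 also: HepG2 cells with an ARE-driven luciferase reporter; % of control where 0% means no effect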)
Method in brief: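 Reporter gene assay, HepG2 ARE-luc: 16 hr compound, 37 C, 5% CO2; read-out luciferase luminescence.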

Chain of Glucocorticoid receptor (Homo sapiens) (P04150 whole entry, looked up): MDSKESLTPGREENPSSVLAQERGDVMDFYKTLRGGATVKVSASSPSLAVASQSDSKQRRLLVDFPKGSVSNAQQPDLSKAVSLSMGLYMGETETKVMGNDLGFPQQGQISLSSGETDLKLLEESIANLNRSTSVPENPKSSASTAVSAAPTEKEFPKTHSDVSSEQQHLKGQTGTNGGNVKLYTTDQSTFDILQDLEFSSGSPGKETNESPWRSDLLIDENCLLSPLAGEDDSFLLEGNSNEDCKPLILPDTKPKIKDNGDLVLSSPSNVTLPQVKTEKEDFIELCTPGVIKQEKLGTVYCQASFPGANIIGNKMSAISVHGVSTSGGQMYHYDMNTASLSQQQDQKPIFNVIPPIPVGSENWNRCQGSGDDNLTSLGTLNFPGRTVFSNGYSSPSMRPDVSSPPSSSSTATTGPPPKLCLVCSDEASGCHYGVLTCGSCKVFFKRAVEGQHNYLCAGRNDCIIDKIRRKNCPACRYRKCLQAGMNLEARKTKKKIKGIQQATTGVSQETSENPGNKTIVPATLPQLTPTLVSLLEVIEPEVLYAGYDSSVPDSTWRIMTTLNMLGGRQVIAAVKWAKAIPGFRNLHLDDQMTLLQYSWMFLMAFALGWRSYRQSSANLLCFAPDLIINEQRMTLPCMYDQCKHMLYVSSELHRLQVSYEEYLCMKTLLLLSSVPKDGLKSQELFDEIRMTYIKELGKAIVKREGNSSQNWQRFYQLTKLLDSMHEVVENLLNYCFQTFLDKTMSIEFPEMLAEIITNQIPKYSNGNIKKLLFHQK
Chain of Thyroid hormone receptor beta (Homo sapiens) (P10828 whole entry, looked up): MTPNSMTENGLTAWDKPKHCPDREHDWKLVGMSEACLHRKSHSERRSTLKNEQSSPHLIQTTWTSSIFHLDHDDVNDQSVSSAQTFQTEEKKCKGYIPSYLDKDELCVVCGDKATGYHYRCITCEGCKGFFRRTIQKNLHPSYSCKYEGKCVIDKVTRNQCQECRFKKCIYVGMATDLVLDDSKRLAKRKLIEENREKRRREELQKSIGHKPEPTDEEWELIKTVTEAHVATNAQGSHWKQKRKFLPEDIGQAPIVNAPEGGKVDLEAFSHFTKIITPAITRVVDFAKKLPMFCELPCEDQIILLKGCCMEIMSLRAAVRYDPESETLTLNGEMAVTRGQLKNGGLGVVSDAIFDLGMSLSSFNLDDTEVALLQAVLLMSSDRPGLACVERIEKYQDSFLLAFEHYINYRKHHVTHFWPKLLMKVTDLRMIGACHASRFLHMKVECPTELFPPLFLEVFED
Chain of Retinoic acid receptor RXR-alpha (Homo sapiens) (P19793 whole entry, looked up): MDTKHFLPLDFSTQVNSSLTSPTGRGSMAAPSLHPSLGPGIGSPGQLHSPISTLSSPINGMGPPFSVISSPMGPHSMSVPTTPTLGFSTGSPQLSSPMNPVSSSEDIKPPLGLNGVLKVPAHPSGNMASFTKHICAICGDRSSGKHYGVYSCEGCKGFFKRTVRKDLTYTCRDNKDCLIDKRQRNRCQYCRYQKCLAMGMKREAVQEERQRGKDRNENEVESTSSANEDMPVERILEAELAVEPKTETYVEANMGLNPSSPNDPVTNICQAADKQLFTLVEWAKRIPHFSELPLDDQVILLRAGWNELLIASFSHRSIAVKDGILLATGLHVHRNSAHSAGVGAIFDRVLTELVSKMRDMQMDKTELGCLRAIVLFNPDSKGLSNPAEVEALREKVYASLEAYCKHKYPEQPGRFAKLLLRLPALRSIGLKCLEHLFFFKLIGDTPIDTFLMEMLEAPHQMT
Chain of Vitamin D3 receptor (Homo sapiens) (P11473 whole entry, looked up): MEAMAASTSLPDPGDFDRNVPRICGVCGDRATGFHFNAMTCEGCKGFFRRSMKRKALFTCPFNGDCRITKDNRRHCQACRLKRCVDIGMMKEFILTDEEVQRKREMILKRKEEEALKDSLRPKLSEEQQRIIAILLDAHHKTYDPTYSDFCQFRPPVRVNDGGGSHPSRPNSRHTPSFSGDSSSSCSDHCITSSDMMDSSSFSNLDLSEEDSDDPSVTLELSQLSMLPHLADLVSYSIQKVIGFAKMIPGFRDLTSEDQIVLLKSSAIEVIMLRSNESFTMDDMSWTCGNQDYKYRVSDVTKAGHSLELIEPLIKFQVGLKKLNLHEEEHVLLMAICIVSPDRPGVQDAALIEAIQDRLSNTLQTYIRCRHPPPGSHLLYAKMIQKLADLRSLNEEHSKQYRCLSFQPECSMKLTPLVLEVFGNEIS
Chain of Peroxisome proliferator-activated receptor alpha (Homo sapiens) (Q07869 whole entry, looked up): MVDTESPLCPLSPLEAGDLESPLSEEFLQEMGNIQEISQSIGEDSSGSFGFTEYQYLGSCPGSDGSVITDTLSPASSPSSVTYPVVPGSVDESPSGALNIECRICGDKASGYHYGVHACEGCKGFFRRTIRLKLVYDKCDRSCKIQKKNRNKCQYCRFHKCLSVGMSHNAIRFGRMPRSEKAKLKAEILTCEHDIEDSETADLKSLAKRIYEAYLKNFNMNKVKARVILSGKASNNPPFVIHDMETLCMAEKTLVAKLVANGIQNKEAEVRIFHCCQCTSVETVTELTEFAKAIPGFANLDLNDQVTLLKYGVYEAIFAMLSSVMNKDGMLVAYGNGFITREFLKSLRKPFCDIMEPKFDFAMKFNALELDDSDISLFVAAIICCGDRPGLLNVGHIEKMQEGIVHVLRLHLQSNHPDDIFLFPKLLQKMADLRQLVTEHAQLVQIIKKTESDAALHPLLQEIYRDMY
Chain of Peroxisome proliferator-activated receptor delta (Homo sapiens) (Q03181 whole entry, looked up): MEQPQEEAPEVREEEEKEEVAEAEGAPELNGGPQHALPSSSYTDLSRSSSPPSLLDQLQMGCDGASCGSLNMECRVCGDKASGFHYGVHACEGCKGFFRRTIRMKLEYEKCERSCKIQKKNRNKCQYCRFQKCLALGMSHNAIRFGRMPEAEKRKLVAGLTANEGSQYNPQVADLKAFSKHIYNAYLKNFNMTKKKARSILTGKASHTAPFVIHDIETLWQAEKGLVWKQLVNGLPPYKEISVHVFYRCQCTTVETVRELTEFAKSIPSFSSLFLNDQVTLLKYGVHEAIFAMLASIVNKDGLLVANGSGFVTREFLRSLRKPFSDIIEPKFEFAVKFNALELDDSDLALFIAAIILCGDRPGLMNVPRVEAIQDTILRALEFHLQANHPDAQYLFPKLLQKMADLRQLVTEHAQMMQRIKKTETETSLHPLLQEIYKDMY
Chain of Nuclear receptor subfamily 1 group I member 2 (Rattus norvegicus) (Q9R1A7 whole entry, looked up): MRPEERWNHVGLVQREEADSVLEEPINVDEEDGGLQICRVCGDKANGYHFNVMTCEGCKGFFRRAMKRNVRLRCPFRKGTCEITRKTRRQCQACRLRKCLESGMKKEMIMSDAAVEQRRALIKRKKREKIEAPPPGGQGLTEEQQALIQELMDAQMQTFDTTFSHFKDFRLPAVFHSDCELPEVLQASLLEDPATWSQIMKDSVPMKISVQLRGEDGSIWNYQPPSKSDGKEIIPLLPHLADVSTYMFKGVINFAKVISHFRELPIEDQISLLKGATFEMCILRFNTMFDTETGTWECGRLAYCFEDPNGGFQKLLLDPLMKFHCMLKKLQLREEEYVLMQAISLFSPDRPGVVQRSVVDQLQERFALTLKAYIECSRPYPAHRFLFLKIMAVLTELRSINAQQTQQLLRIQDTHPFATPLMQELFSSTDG
Chain of Estrogen receptor (Homo sapiens) (P03372 whole entry, looked up): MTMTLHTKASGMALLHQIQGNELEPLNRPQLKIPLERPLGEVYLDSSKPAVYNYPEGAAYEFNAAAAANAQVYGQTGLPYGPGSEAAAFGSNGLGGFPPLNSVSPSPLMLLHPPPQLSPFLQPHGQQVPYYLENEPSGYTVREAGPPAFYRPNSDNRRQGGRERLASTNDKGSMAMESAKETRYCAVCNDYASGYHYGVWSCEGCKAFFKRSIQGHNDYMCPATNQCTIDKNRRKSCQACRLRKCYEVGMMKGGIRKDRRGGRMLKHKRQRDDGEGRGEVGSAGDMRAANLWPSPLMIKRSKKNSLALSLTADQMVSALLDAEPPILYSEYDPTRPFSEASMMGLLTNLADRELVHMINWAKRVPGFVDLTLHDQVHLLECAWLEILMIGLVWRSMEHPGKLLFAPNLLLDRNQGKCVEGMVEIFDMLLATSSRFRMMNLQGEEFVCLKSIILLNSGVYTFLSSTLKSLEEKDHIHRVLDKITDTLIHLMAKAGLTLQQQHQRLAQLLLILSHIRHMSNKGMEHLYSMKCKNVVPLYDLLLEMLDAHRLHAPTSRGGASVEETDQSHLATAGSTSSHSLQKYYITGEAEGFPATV
Chain of Peroxisome proliferator-activated receptor gamma (Homo sapiens) (P37231 whole entry, looked up): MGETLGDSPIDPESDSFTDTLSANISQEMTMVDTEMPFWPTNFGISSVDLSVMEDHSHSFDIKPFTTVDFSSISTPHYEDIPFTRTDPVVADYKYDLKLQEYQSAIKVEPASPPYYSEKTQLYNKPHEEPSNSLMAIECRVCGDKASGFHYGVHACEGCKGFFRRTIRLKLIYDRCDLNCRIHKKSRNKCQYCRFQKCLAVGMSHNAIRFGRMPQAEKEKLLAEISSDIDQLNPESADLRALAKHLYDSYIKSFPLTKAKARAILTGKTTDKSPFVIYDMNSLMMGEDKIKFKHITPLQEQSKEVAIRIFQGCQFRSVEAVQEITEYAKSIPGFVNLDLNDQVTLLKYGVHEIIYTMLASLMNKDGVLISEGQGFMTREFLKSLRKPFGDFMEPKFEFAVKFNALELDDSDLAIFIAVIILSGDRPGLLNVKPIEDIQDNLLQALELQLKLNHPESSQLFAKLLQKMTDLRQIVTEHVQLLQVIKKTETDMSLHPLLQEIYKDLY

Structure (SMILES) | Potency [1] | activation [2] | outcome [3] | outcome [4] | Potency [5] | activity change % (negative = inhibition) [6] | activation [7] | activation [8] | max response [9] | max response [10] | max response [11] | Potency [12] | max response [13] | Potency [14] | Potency [15] | max response [16] [%] | Potency [17] | max response [18] [%] | max response [19] | Potency [20]
CCCCOCN(C(=O)CCl)c1c(CC)cccc1CC | inactive | -1.18% (inactive) | inactive | inactive | inactive | -14.9% (inactive) | -3.79% (inactive) | -2.46% (inactive) | 0.0844% (inactive) | -23.8% (inactive) | -23.1% (inactive) | inactive | 3.67% (inactive) | – | – | – | – | – | – | –
O=[N+]([O-])Nc1nccn1Cc1ccc(Cl)nc1 | inactive | 0.289% (inactive) | inactive | – | inactive | -3.59% (inactive) | -1.74% (inactive) | – | -0.0433% (inactive) | -10.2% (inactive) | -8% (inactive) | inactive | -4.49% (inactive) | inactive | inactive | -15.2 | inactive | -3.06 | 5.37% (inactive) | inactive
CCOC(=O)C(Cl)Cc1cc(-n2nc(C)n(C(F)F)c2=O)c(F)cc1Cl (stereo not drawn) | inactive | -0.667% (inactive) | inactive | inactive | inactive | 18.6% (inactive) | 1.44% (inactive) | 1.53% (inactive) | 11% (inactive) | -4.81% (inactive) | -19.9% (inactive) | inactive | -2.22% (inactive) | inactive | – | 14.3 | inactive | 13.3 | -48.3% (inactive) | inactive
Cc1[nH]c(=O)n(C(C)(C)C)c(=O)c1Cl | inactive | – | – | – | – | 8.21% (inactive) | – | 0.775% (inactive) | -1.56% (inactive) | 0.82% (inactive) | -5.92% (inactive) | inactive | 0.145% (inactive) | – | inactive | -0.982 | inactive | – | – | inactive
COc1cc(OC)nc(NC(=O)NS(=O)(=O)c2ncccc2OCC(F)(F)F)n1 | inactive | 3.36% (inactive) | inactive | inactive | – | – | -0.487% (inactive) | 1.59% (inactive) | -0.694% (inactive) | -8.5% (inactive) | -8.98% (inactive) | – | -1.56% (inactive) | inactive | – | -19.3 | inactive | -1.53 | -28.8% (inactive) | inactive
